The assay addresses MOB kinase activator 2 (UniProt Q70IA6). As to the kind of experiment: cross-link between two proteins; cross-linking mass spectrometry; proximity labelling.

This is an account of results in article PMC10480535.

UniProt Q70IA6, sequence (Q70IA6 whole entry): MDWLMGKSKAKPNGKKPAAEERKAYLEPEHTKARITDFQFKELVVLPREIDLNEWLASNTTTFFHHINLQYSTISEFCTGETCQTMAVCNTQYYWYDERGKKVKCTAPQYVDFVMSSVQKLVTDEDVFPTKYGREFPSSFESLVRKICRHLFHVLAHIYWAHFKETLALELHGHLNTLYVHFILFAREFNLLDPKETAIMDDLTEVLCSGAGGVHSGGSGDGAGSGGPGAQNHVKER

Turning to Flotillin-1, O75955, the “listed as a hit” value is “yes”.
